# Test results from PubChem BioAssay.
# Activity calls are given as the source filed them. Unless noted, the rule behind the calls is not given here.
# Tests used:
# [1] = A549 cell viability effects, profiling panel, calcein-AM fluorescence, 48 h, basal (AID 1162); conditions: higher = more signal; note: test concentration not given here
# [2] = adipocyte viability effects, profiling panel, cell-based, 3T3-L1 adipocytes, calcein-AM fluorescence, 48 h, basal (AID 1163); conditions: 3T3-L1 adipocytes viability, higher = more signal; note: test concentration not given here
# [3] = HepG2 cell viability effects, profiling panel, calcein-AM fluorescence, 48 h, basal (AID 1164); conditions: higher = more signal; note: test concentration not given here
# [4] = MM1S cell viability effects, profiling panel, calcein-AM fluorescence, 48 h, basal (AID 1165); conditions: higher = more signal;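 note: viability of MM1S multiple myeloma cells under basal unstimulated conditions; test concentration not given here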
# [5] = basal RPMI8226 viability, no added stimulus, profiling panel, cell-based, calcein-AM fluorescence, 48 h, PK04 Diversity Set (AID 1166); conditions: RPMI8226 myeloma viability, higher = more signal;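 note: cells grown under basal conditions without added stimulus; test concentration not given here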
# [6] = basal HepG2 mitochondrial membrane potential changes, profiling panel, cell-based, JC-1 fluorescence, 24 h, 100 nL compound (AID 1167); conditions: higher = more signal; note: test concentration not given here
# [7] = basal 3T3-L1 adipocyte mitochondrial potential changes, profiling panel, cell-based, JC-1 fluorescence, 3T3-L1 adipocytes, 24 h, 100 nL compound (AID 1168); conditions: JC-1 mitochondrial fluorescence, higher = more signal, called active from +8 up or from −8 down; note: test concentration not given here
# [8] = basal RPMI8226 mitochondrial membrane potential changes, profiling panel, cell-based, JC-1 fluorescence, 24 h, 100 nL compound (AID 1169); conditions: RPMI8226 myeloma, JC-1 mitochondrial potential fluorescence, higher = more signal; note: test concentration not given here
# [9] = basal MM1S mitochondrial membrane potential changes, profiling panel, cell-based, JC-1 fluorescence, 24 h, 100 nL compound (AID 1170); conditions: higher = more signal; note: test concentration not given here
# [10] = A549 lung cancer cell viability effects, profiling panel, resazurin fluorescence, 24 h, PK04 Diversity Set (AID 1171); conditions: higher = more signal, called active from +8 up or from −8 down; note: test concentration not given here
# [11] = HepG2 liver cancer cell viability effects, profiling panel, resazurin fluorescence, 24 h, PK04 Diversity Set (AID 1172); conditions: higher = more signal; note: test concentration not given here
# [12] = basal S. cerevisiae growth modulation, no modifier, primary screen, OD600, strain BY4716, 24 h, basal condition (AID 1173); conditions: OD600, 24 h, higher = more signal, called active from +8 up or from −8 down
# [13] = MM1S myeloma cell viability, profiling panel, resazurin fluorescence, basal, 24 h, PK04 Diversity Set (AID 1174); conditions: higher = more signal, called active from +8 up or from −8 down;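 note: MM1S multiple myeloma cell line; test concentration not given here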
# [14] = target: Dihydroorotate dehydrogenase (quinone), mitochondrial (Plasmodium falciparum (isolate 3D7)) (UniProt Q08210); experiment: PfDHODH enzyme inhibitors, primary screen, biochemical, C-terminal His tag, absorbance 600 nm (AID 1175); conditions: DCIP absorbance 600 nm, higher = more signal, called active from +8 up or from −8 down;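 note: recombinant parasite enzyme with a five histidine tag at its C terminus; test concentration not given here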
# Sequence of Dihydroorotate dehydrogenase (quinone), mitochondrial (Plasmodium falciparum (isolate 3D7)) (Q08210 whole entry, looked up): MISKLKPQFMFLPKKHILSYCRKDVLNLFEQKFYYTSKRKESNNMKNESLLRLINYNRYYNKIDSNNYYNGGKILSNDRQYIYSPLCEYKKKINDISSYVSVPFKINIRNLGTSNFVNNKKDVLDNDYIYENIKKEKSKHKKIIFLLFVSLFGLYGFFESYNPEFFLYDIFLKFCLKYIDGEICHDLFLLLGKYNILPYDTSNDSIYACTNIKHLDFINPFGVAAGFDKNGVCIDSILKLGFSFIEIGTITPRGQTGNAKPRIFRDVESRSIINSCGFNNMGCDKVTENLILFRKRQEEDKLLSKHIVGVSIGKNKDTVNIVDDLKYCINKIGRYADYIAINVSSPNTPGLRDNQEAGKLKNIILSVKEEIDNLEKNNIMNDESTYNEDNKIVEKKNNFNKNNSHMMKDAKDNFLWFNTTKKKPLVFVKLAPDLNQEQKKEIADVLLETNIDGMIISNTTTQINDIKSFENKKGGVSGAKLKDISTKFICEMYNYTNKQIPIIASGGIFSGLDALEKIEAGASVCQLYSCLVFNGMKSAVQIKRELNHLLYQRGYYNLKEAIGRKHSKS
# [15] = P. aeruginosa biofilm formation inhibitors, primary screen, strain PAO1, LB-PBS medium, absorbance 600 nm (AID 1176); note: test concentration not given here; conditions: P. aeruginosa PAO1 growth/biofilm, A600, 12 h; higher = more signal
# [16] = S. cerevisiae RM11-1a growth modifiers, primary screen, strain RM11-1a, OD600, basal, 24 h (AID 1177); conditions: OD600, 24 h, higher = more signal, called active from +8 up or from −8 down;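 note: cultures grown under basal conditions with no added stressor; test concentration not given here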
# [17] = E. coli acrAB mutant growth effects, primary screen, E. coli filamentation inducers, strain DRC39, OD650, 24 h (AID 1178); conditions: higher = more signal, called active from +8 up or from −8 down;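 note: growth measured as culture turbidity by optical density at 650 nm; test concentration not given here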
# [18] = E. coli acrAB mutant growth effects, primary screen, E. coli filamentation inducers, strain DRC39, OD650, 48 h (AID 1179);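 note: screen aims at cell division blockers that make cells filament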; conditions: E. coli DRC39 delta-acrAB growth, higher = more signal, called active from +8 up or from −8 down
# [19] = RPMI8226 myeloma cell viability, profiling panel, resazurin fluorescence, basal, 24 h, PK04 Diversity Set (AID 1180); conditions: higher = more signal;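 note: RPMI8826 multiple myeloma cell line at 5000 cells per well; test concentration not given here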
# [20] = target: E3 ubiquitin-protein ligase XIAP (Homo sapiens) (UniProt P98170); experiment: XIAP binders, primary screen, biophysical, small-molecule microarray, fluorescence 635 nm (AID 1181); conditions: small-molecule microarray binding, higher = more signal;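 note: score merges 667 nm emission and signal to noise over triplicate slides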
# Sequence of E3 ubiquitin-protein ligase XIAP (Homo sapiens) (P98170 whole entry, looked up): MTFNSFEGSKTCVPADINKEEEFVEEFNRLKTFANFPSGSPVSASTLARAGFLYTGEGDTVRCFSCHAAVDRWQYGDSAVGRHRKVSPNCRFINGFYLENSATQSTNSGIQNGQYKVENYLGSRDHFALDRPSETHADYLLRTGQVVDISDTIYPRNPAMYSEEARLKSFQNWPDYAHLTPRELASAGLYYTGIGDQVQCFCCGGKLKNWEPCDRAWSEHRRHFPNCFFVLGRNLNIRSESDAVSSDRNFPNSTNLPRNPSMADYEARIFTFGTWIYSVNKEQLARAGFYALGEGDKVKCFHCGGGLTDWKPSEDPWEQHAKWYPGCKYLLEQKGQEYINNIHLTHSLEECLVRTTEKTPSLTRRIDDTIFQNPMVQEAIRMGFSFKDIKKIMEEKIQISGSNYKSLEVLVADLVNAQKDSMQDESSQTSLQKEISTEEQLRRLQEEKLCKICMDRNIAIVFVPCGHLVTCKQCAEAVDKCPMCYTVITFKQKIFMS
SMILES,z-score [1],z-score [2],z-score [3],z-score [4],z-score [5],z-score [6],z-score [7],z-score [8],z-score [9],z-score [10],z-score [11],z-score [12],z-score [13],composite z-score [14],z-score [15],z-score [16],z-score [17],z-score [18],z-score [19],composite z-score [20]
CO[C@H]1COC(=O)CCC[C@@H](C)[C@H](OC)COC(=O)[C@@H](C)NC(=O)CC=C[C@@H]1C,-0.682,1.07,-0.796,0.0819,-1.04,1.95,1.34 (inactive),0.246,-0.754,1.02 (inactive),0.0039,0.315 (inactive),0.77 (inactive),-2.33 (inactive),-1.46 (inactive),-1.07 (inactive),-1 (inactive),-0.345 (inactive),0.0228,-0.138
O=C1C[C@@H](O)[C@@H](O)[C@@H]2[C@@H]3C(=O)N(c4cccc(Oc5ccccc5)c4)C(=O)[C@@H]3CC[C@H]12,-0.0402,-0.231,0.0658,0.258,-0.0527,-0.101,-1.02 (inactive),-0.308,0.258,0.16 (inactive),0.0515,0.251 (inactive),0.0257 (inactive),0.0371 (inactive),-0.601 (inactive),0.132 (inactive),-0.539 (inactive),-0.389 (inactive),0.0381,-0.0448
C#CCCCON=C1C[C@@H](O)[C@@H](O)[C@@H]2[C@@H]3C(=O)N(C(C)(C)C)C(=O)[C@@H]3CC[C@H]12,0.053,-0.304,0.673,0.505,-0.413,-0.161,-0.505 (inactive),0.386,-0.708,-0.496 (inactive),-0.375,0.522 (inactive),-0.0486 (inactive),-0.396 (inactive),-0.143 (inactive),-0.311 (inactive),0.329 (inactive),0.221 (inactive),-0.0553,-0.0849
CCOC(=O)[C@H](CC(C)C)NC(=O)CCC1CC(OC(=O)NCc2cccc3ccccc23)CC2(CCCC(COC(=O)NCCCN3CCCC3=O)O2)O1 (stereo not given in full),0.367,1.15,-0.839,-0.0471,-1.31,0.106,-0.636 (inactive),-0.555,-1.15,0.489 (inactive),0.281,-0.761 (inactive),0.826 (inactive),0.0067 (inactive),-0.47 (inactive),0.209 (inactive),-0.134 (inactive),0.323 (inactive),-0.241,-0.104
